The full list was thinned out, with hits kept by preference.
VHR inh color – VHR1 phosphatase inhibitors, primary screen, biochemical, colorimetric, HTS; Dual specificity protein phosphatase 3 (Homo sapiens), P51452; recombinant VHR phosphatase, colorimetric substrate read-out; inhibition, % at 20 µM; 0.7% of 50,000 active; AID 1992, 2009; in the data active = inhibition above about 60%
Target sequence (P51452 whole entry, looked up): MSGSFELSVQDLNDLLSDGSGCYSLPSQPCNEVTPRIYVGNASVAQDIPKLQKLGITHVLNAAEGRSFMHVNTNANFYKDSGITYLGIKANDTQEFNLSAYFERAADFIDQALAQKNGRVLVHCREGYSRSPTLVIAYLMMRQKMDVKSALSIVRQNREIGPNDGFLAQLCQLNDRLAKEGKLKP
Hits are given with their value; – = inactive.

SMILES	VHR inh color
O=C1NC(=S)N(c2ccc(Br)cc2)C(=O)/C1=C/c1ccc(-c2ccc(C(=O)O)cc2)o1	78
O=C(O)c1ccc(-c2cc(Cl)ccc2Cl)o1	–
COc1cccc(NC(=O)C2(C)CC3c4ccccc4C2c2ccccc23)c1 (stereo not given)	–
Cc1ccccc1N1C(=O)NC(=O)/C(=C/c2cn(CC(=O)Nc3ccccc3)c3ccccc23)C1=O	85
COC(=O)C1=C(C)N(C)C(C)=C(C(=O)OC)C1c1cc(Br)c(OC)c(OC)c1	116
Cc1ccc(N(CC(=O)NC2CCCC2)S(=O)(=O)c2ccccc2)cc1	–
O=C1NC(=O)N(c2ccc(Br)cc2)C(=O)/C1=C\c1ccc(-c2ccccc2[N+](=O)[O-])o1	–
C=CCN1C(=O)/C(=C\C=C\c2ccco2)C(=O)NC1=S	88
O=c1[nH]c(=O)n(-c2ccccc2Cl)c(O)c1C=C1C=CC=N1	–
COc1ccc(NC(=O)c2ccc(Oc3ccc(C(=O)Nc4ccc(OC)cc4)cc3)cc2)cc1	–
CCOc1cc(/C=N\n2cnnc2)ccc1OCCOCCOc1ccc(C)cc1	–
Cc1ccccc1OCC(=O)Nc1ccc(Cl)cc1Cl	–
CC(=O)OCCNC(=O)/C(=C\c1ccc2c(c1)OCO2)NC(=O)c1ccco1	–
Cc1cccc(-n2c(=S)[nH]c3ccccc3c2=O)c1	–
O=C(Nc1cc(C(F)(F)F)cc(C(F)(F)F)c1)c1cc2ccccc2o1	–
Cc1ccc(C(=O)N2N=C(c3ccc(Cl)cc3)CC2(O)C(F)(F)F)o1 (stereo not given)	–
COc1ccc(OCC(=O)Nc2sc3c(c2C(N)=O)CCCC3)cc1	–
CCOc1ccccc1-n1c(O)c(C=C2C=CC=N2)c(=O)[nH]c1=O	–
C=CCN1C(=O)NC(=O)/C(=C\c2ccc(OCc3ccc(Cl)cc3)c(OC)c2)C1=O	–
O=C(COc1ccc(Cl)cc1Cl)Oc1ccccc1	84
O=C(Nc1ccccc1)C1C2C3CCC(C3)C12 (stereo not given)	–
COc1ccccc1C(=O)Nc1ccc(OC(F)(F)F)cc1	–
O=C(Cn1cc(/C=C2\NC(=O)NC2=O)c2ccccc21)Nc1ccccc1	–
Cc1cc(C)cc(-n2c(O)c(/C=C3\C=Nc4ccccc43)c(=O)[nH]c2=O)c1	–
O=C(O)c1ccccc1Nc1nc2nc3ccccc3c(=O)n2cc1Br	–
SMILES	VHR inh color
CC(=O)c1ccc(NC(=O)c2ccc(-c3ccc(Cl)cc3Cl)o2)cc1	–
COC(=O)c1c(C)oc2ccc(OC(=O)N3CCOCC3)cc12	–
CN(C)c1ccc(NS(=O)(=O)c2ccc(N3C(=O)c4ccccc4C3=O)cc2)cc1	–
O=C1NC(=O)N(c2ccccc2)C(=O)/C1=C\c1cccn1-c1ccc([N+](=O)[O-])cc1	–
O=C(COc1ccc(Cl)cc1Cl)NCCCOCC(=O)Oc1ccc(Cl)cc1Cl	104
O=C(O)C1Nc2ccc([N+](=O)[O-])cc2C2C=CCC12 (stereo not given)	96
O=C1NC(=S)N(c2ccccc2)C(=O)/C1=C/c1ccc(Cl)cc1Cl	–
O=C(COc1ccc(Cl)cc1Cl)Oc1ccccc1[N+](=O)[O-]	–
COC(=O)C1=C(C)N(C)C(C)=C(C(=O)OC)C1c1cc(OC)c(OC)c(OC)c1	–
CCc1cc(=O)oc2cc(OCc3cccc(C)c3)ccc12	–
Cc1nc(NC(=O)c2ccccc2)sc1-c1csc(Nc2cccc(C(=O)O)c2)n1	–
Cc1ccc(C)c(NC(=O)c2cncc(Br)c2)c1	–
CN1C(=O)/C(=C/c2ccc(-c3ccc([N+](=O)[O-])cc3)o2)SC1=S	–
Cc1cc(-n2cc(C=O)c(-c3ccccc3)n2)nc2ccccc12	–
COC(=O)c1ccc(/C=N/NC(=O)CSc2nnc(-c3ccccc3)n2-c2ccccc2)cc1	–
CC(C)C1=NN2C(=N)/C(=C/c3ccc(Sc4ccc(Cl)cc4)o3)C(=O)N=C2S1	110
CCOc1ccc(S(=O)(=O)N(CC(=O)NC2CCCCC2)c2ccc(C)cc2)cc1	90
COc1cc(C2C(C(=O)OCc3ccccc3)=C(C)NC3=C2C(=O)CCC3)cc(Br)c1O (stereo not given)	–
O=C1NN(c2ccccc2)C(=O)/C1=C/c1cccn1-c1ccc([N+](=O)[O-])cc1	–
CCOC(=O)c1ccc2c(c1)C1C=CCC1C(c1cccc3ccccc13)N2 (stereo not given)	–
N#Cc1c(-c2ccc(F)cc2)c(C#N)c2nc3ccccc3n2c1N	–
CSCCC(C(=O)O)N1C(=O)/C(=C\c2ccc(-c3ccc([N+](=O)[O-])cc3)o2)SC1=S (stereo not given)	81
O=C1/C(=C\c2ccc(-c3ccc([N+](=O)[O-])cc3)o2)SC(=S)N1c1ccc(O)cc1	–
Cc1ccccc1OC(=O)COc1ccc(Cl)cc1Cl	116
O=C(COc1ccccc1)Nc1ccc(C(=O)OC2CCCCC2)cc1	–
SMILES	VHR inh color
CCOC(=O)c1conc1-c1ccc(SC)cc1	–
Cc1c(Cl)cccc1NC(=O)C1(C)CC2c3ccccc3C1c1ccccc12 (stereo not given)	79
C=CCOc1ccc(Cl)cc1/C=C1/C(=N)N2N=C(CCC)SC2=NC1=O	108
CN1C(=O)NC(=O)/C(=C/c2ccc(-c3ccc(C(=O)O)cc3)o2)C1=O	–
CCOC(=O)c1sc(NC(NC(=O)c2ccco2)C(=O)c2ccccc2)c(C(=O)OCC)c1C (stereo not given)	–
Cc1ccc(OCCOc2ccccc2/C=C2/SC(=S)N(C)C2=O)cc1	–
O=C(COc1ccc(Cl)cc1Cl)OCc1ccccc1	–
O=C(O)C1Nc2ccc3ccccc3c2C2C=CCC12 (stereo not given)	92
Cc1nc(N)sc1-c1csc(Nc2ccc(S(N)(=O)=O)cc2)n1	–
COc1cccc(/C=C2/C(=O)NC(=O)N(c3cc(C)cc(C)c3)C2=O)c1O	–
O=C(O)c1cccc2c1NC(c1cccc(Cl)c1Cl)C1CC=CC21 (stereo not given)	–
COc1ccccc1N/N=C(/C#N)C(=N)N1CCCCC1	–
O=C(Nc1ccccc1C(F)(F)F)c1ccc(Cl)cc1Cl	–
N#CC(C#N)=Cc1ccc(-c2ccc3c(c2)COC3=O)o1	–
N#C/C(=C\c1ccc(-c2ccc3c(c2)COC3=O)o1)C(N)=O	–
COc1ccc(C(=O)Nc2ccc(S(=O)(=O)Nc3cc(C)on3)cc2)c(OC)c1	110
COc1ccc(C2Nc3ccc(C(=O)c4ccccc4)cc3NC3=C2C(=O)CCC3)c(OC)c1 (stereo not given)	68
N#C/C(=C\c1ccc(-c2ccc3c(c2)COC3=O)o1)c1nc2ccccc2[nH]1	64
Cc1ccc(S(=O)(=O)N2CCN(C(=O)c3cccc(F)c3)CC2)cc1	101
Cc1ccc(NC(=O)C2C3C4CCC(C4)C23)cc1 (stereo not given)	–
CCC(C)OC(=O)C1=C(C)NC(=O)NC1c1ccccc1 (stereo not given)	–
CC(=O)CC(=O)Nc1ccc2[nH]c(=O)[nH]c2c1	–
COC(=O)c1sc(NC(=O)COc2ccc3ccccc3c2)c(C(N)=O)c1C	97
COc1ccc(C(=O)Nc2ccc(OC(F)(F)F)cc2)cc1OC	–
Cc1cc(C=C2C(=O)NC(=S)NC2=O)c(C)n1-c1ccc(Cl)cc1	–
SMILES	VHR inh color
O=C(N/N=C\c1ccc(Cl)cc1Cl)c1cncc(Br)c1	–
O=C(COc1ccc(Cl)cc1Cl)NCc1ccncc1	–
C1=C=CC(OCCOc2ccc(/C=N/n3cnnc3)cc2)=CC=1	–
C=CCN1C(=O)/C(=C\c2ccc(Br)cc2)C(=O)NC1=S	–
Brc1ccc(OCCOc2cccc(/C=N/n3cnnc3)c2)cc1	–
COc1ccc(-c2cc(C(F)(F)F)n3nc(-c4ccccc4)cc3n2)cc1	–
Cc1cccc(COc2ccc3c(c2)oc(=O)c2ccccc23)c1	96

Compound activity as filed in PubChem.
